This is a sample that favours compounds with a hit; in the whole collection about 2.5% have one here.
Mcl1-Noxa inh: Mcl-1/Noxa binding inhibitors, primary screen, biochemical, TR-FRET, 1536-well; Induced myeloid leukemia cell differentiation protein Mcl-1 (Homo sapiens), Q07820; TR-FRET Mcl-1/Noxa peptide binding, 2 h; inhibition, % at 21.7 µM; 220,000 tested, 1.5% active;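 active = compounds that cut the protein-peptide binding signal by more than 50% relative to plate controls in a single-dose test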;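 note: His-tagged Mcl-1 with rhodamine Noxa BH3 peptide and terbium anti-His antibody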
Target sequence (Q07820 whole entry, looked up): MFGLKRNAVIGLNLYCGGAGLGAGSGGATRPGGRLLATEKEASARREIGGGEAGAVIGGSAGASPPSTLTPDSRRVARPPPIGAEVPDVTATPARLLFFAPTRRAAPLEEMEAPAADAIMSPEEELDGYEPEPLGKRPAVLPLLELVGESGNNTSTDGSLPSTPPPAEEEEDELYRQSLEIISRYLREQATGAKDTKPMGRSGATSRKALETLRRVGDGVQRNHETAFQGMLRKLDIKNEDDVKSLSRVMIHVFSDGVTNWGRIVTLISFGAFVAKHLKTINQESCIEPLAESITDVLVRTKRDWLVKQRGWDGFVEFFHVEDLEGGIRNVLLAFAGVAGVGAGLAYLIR
Bim-Mcl-1: inhibitors of Bim peptide binding to Mcl-1, primary screen, biochemical, bead-based flow cytometry, multiplex; Induced myeloid leukemia cell differentiation protein Mcl-1 (Homo sapiens), Q07820; Bim peptide-Mcl-1 binding; inhibition, % at 10 µM; 190,000 tested, 0.1% active; in the data active = inhibition above about 40%
14-3-3 Bad PPI: inhibitors of 14-3-3 zeta/Bad binding, primary screen, biochemical, TR-FRET, bovine 14-3-3 zeta; TR-FRET 14-3-3zeta/Dy647-pBad peptide displacement, 1 h; 220,000 tested, 0.71% active; inhibition, % at 21.7 µM; AID 781, 2007; 14-3-3 protein zeta/delta (Bos taurus), P63103;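 active = inhibition above about 70%, limit read from the data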
Mcl1-Bid inh: Mcl-1/Bid binding inhibitors, primary screen, biochemical, TR-FRET, 1536-well; Induced myeloid leukemia cell differentiation protein Mcl-1 (Homo sapiens), Q07820; TR-FRET Mcl-1/Bid-Dy647 peptide binding; inhibition, % at 21.7 µM; 220,000 tested, 0.97% active; AID 1021, 2008;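 active = compounds that cut the binding signal by more than half at the single screening dose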;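 note: His-tagged Mcl-1 with europium anti-His antibody binding Bid BH3 peptide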
MCL1-BIM inh: inhibitors of MCL1 binding to BIM-BH3, primary screen, biochemical, fluorescence polarization; inhibition, % at 10.9 µM; Induced myeloid leukemia cell differentiation protein Mcl-1 (Homo sapiens), Q07820; 320,000 tested, 0.68% active; GST-MCL1 / FITC-Bim-BH3 fluorescence polarization;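 active = inhibition above the mean inhibition of all tested compounds plus 3 SD, set per campaign, cut at about 40% in these data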;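 note: higher means more loss of mP so more displacement of Bim peptide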
Bcl-xL conf: Bcl-xL inhibitors blocking Bim BH3 binding, confirmation, counter-screen for MCL1 inhibitor project, biochemical, fluorescence polarization; shares compounds with MCL1-BIM inh; GST-Bcl-xL / FITC-Bim BH3 peptide FP binding; inhibition, % at 10.9 µM; 1,700 tested, 54% active;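 active = inhibition above a cutoff equal to the mean inhibition of all tested compounds plus 3 SD, cut at about 30% in these data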
Target sequence (Q07817 whole entry, looked up): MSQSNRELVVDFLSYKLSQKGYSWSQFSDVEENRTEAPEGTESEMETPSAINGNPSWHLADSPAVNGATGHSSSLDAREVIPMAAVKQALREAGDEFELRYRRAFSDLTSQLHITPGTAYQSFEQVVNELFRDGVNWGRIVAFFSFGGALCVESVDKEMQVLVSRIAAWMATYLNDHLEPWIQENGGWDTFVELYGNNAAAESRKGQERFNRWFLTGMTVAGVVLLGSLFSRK
MCL1 inh confirm: inhibitors of MCL1 binding to BIM-BH3, confirmation, biochemical, fluorescence polarization, triplicate. shares compounds with MCL1-BIM inh. AID 2168, 2009. GST-MCL1 / FITC-Bim-BH3 fluorescence polarization. inhibition, % at 10.9 µM. 1,700 tested, 61% active;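 active = inhibition above the average of all tested compounds plus 3 SD, cut at about 40% in these data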
Of the large screens only hits and unclear results are named; the others gave an inactive call (follow-up assays come after a bar, where shown).

CC(=O)C1=C(c2ccccc2)NC(=O)NC1c1ccc2c(c1)OCO2 (configuration not stated)	none (no result: Mcl1-Noxa inh, Bim-Mcl-1, 14-3-3 Bad PPI, Mcl1-Bid inh)
COc1ccc(C(=O)NC2CCN(C(=S)Nc3cc(C)ccc3C)CC2)cc1	none
CCN(CC)c1ncccc1C(=O)NCc1cccs1	none
CCCCNc1c2c3c(cccc3n(C)c1=O)C(=O)c1ccccc1-2	MCL1-BIM inh active | Bcl-xL conf 178 | MCL1 inh confirm active
N#CCc1cnc2ccccc2n1	MCL1-BIM inh 76.4 (no result: Bim-Mcl-1) | Bcl-xL conf inactive | MCL1 inh confirm inactive
O=C(Nc1cccc(-c2nc3cccnc3s2)c1)c1cccnc1Cl	none (no result: Bim-Mcl-1)
CCN(CC)c1ccc2c(-c3ccc(S(=O)(=O)O)cc3S(=O)(=O)[O-])c3ccc(=[N+](CC)CC)cc-3oc2c1	MCL1-BIM inh active (no result: Mcl1-Noxa inh, Bim-Mcl-1, 14-3-3 Bad PPI, Mcl1-Bid inh) | Bcl-xL conf active | MCL1 inh confirm active
CCN1CCN(c2oc(COc3ccc(-c4ccccc4)cc3)nc2C#N)CC1	none
O=C(CCN1CCCCC1c1cccnc1)NCc1ccccc1 (configuration not stated)	none
Cn1nc(-c2ccc(Cl)cc2)nc2c(=O)n(C)c(=O)nc1-2	MCL1-BIM inh 96 | Bcl-xL conf 94 | MCL1 inh confirm 121
Cc1ccc(-c2ccccc2NC(=O)CS(=O)CC(=O)Nc2ccc(C)c(Cl)c2)o1 (configuration not stated)	MCL1-BIM inh 140.6 (no result: Mcl1-Noxa inh, Bim-Mcl-1, 14-3-3 Bad PPI, Mcl1-Bid inh) | Bcl-xL conf inactive | MCL1 inh confirm inactive
Cc1ccccc1NC(=O)C1c2ccccc2Oc2ccccc21	none
CCc1sc(C(C2C(=O)CC(C)(C)CC2=O)C2C(=O)CC(C)(C)CC2=O)cc1[N+](=O)[O-]	MCL1-BIM inh 43.0 | Bcl-xL conf inactive | MCL1 inh confirm 56.6
CCOc1ccc2nc3cc(NCc4ccc(OC)cc4)ccc3c(N)c2c1	MCL1-BIM inh active (no result: Mcl1-Noxa inh, Bim-Mcl-1, 14-3-3 Bad PPI, Mcl1-Bid inh) | Bcl-xL conf 139.4 | MCL1 inh confirm 166.1
Cc1noc(C)c1CCC(=O)Nc1c(C(C)C)cccc1C(C)C	none (no result: Mcl1-Noxa inh, Bim-Mcl-1, 14-3-3 Bad PPI, Mcl1-Bid inh)
CC(=O)c1ccc2c3c(ccc(O)c13)CC2	none
O=C(CN(Cc1ccc(F)cc1)C(=O)CCC(=O)Nc1nccs1)NCC1CCCO1 (configuration not stated)	none (no result: Mcl1-Noxa inh, Bim-Mcl-1, 14-3-3 Bad PPI, Mcl1-Bid inh)
O=C(CSc1nnc(-c2ccco2)c(-c2ccco2)n1)Nc1ccccc1	Mcl1-Noxa inh 90, MCL1-BIM inh 60 | Bcl-xL conf 34 | MCL1 inh confirm 83
Cc1ccc(OCC(=O)O/N=C(\N)Cc2cccs2)cc1C	none (no result: Mcl1-Noxa inh, Bim-Mcl-1, 14-3-3 Bad PPI, Mcl1-Bid inh)
Cc1cc2nc3c(=O)n(CCc4ccccc4)c(=O)[nH]c3nc2cc1N	MCL1-BIM inh active (no result: Bim-Mcl-1) | Bcl-xL conf 190 | MCL1 inh confirm active
Cc1c2ccccc2nc2c(F)c(NC(C)C)c(F)c(F)c12	MCL1-BIM inh 139 | Bcl-xL conf 131 | MCL1 inh confirm 151
CCCCn1c(=O)[nH]c2nc3cc(N)ccc3nc2c1=O	MCL1-BIM inh active | Bcl-xL conf active | MCL1 inh confirm active
CC(C)(C)NC(=O)/C(=C/c1ccccc1F)NC(=O)c1ccc([N+](=O)[O-])cc1	none
COc1ccccc1NC(=O)c1ccc(COc2ccc3c(c2)CCC3)cc1	none
Cc1cccn2c(=O)c3cc(C#N)c(=NC(=O)c4ccncc4)n(CCCOC(C)C)c3nc12	MCL1-BIM inh 87.4 | Bcl-xL conf 42.8 | MCL1 inh confirm 48.3
N#Cc1cccc(NC(=O)COC(=O)C2CCC2)c1	none (no result: Mcl1-Noxa inh, Bim-Mcl-1, 14-3-3 Bad PPI, Mcl1-Bid inh)
Cn1c(=O)c(NCCO)c2c3c(cccc31)C(=O)c1ccccc1-2	MCL1-BIM inh 123 | Bcl-xL conf 125 | MCL1 inh confirm 129
COc1ccc(NC(=O)c2cccc(-c3ccc(O)cc3)c2)cn1	MCL1-BIM inh 179 (no result: Mcl1-Noxa inh, Bim-Mcl-1, 14-3-3 Bad PPI, Mcl1-Bid inh) | Bcl-xL conf 107 | MCL1 inh confirm 133
Cn1cccc1CC(=O)NNC(=O)Nc1ccc(Cl)cc1	none
N#CC1=C(N)C(C#N)(C#N)[C@H](c2c(F)cccc2F)[C@H]2CC3(CC=C12)OCCO3	MCL1-BIM inh 61.8 | Bcl-xL conf 35.3 | MCL1 inh confirm inactive
CCOCCCn1c(=NC(=O)c2cccs2)c(C#N)cc2c(=O)n3ccccc3nc21	MCL1-BIM inh 97.4 (no result: Bim-Mcl-1) | Bcl-xL conf 62.0 | MCL1 inh confirm 74.9
O=C1CC(NC2CCN(C(=O)c3cccc(F)c3)CC2)C(=O)N1 (configuration not stated)	none (no result: Mcl1-Noxa inh, Bim-Mcl-1, 14-3-3 Bad PPI, Mcl1-Bid inh)
CCOC(=O)c1c(C)n(OCc2ccccc2)c2ccc3nonc3c12	none
CCC1OC23CCCCC2C(C#N)(C(=N)O3)C1(C#N)C#N (configuration not stated)	MCL1-BIM inh 78.1 | Bcl-xL conf inactive | MCL1 inh confirm inactive
C#CCN1C(=O)S/C(=C\c2ccc(N3CCOCC3)cc2C)C1=O	MCL1-BIM inh 70.4 | Bcl-xL conf 120.7 | MCL1 inh confirm 153.2
C=C(C)c1cccc(C(C)(C)NC(=O)Nc2ccc(OC)nc2)c1	MCL1-BIM inh 91 (no result: Mcl1-Noxa inh, Bim-Mcl-1, 14-3-3 Bad PPI, Mcl1-Bid inh) | Bcl-xL conf 57 | MCL1 inh confirm 73
CN(C)C(CNC(=O)c1ccc2ccccc2c1)c1ccco1 (configuration not stated)	none
Cc1cccn2c(=O)c3cc(C#N)c(=NC(=O)c4cccs4)n(CCCOC(C)C)c3nc12	MCL1-BIM inh 74.1 (no result: Bim-Mcl-1) | Bcl-xL conf inactive | MCL1 inh confirm inactive
Cc1c(OCC(=O)NC(Cc2ccc(Cl)cc2)C(=O)O)ccc2c(-c3ccccc3)cc(=O)oc12 (configuration not stated)	none (no result: Mcl1-Noxa inh, Bim-Mcl-1, 14-3-3 Bad PPI, Mcl1-Bid inh)
CN1CCc2cccc3c2C1Cc1ccc(O)c(O)c1-3 (configuration not stated)	MCL1-BIM inh 48.5 (no result: Mcl1-Noxa inh, Bim-Mcl-1, 14-3-3 Bad PPI, Mcl1-Bid inh) | Bcl-xL conf 45.5 | MCL1 inh confirm 69.7
Clc1nc(-c2cccnc2)nc2scc(-c3ccccc3)c12	none
O=C(NC(Cc1ccccc1)C(=O)O)/C(=C/c1ccco1)NC(=O)c1cccc(Br)c1 (configuration not stated)	MCL1-BIM inh 51 | Bcl-xL conf inactive | MCL1 inh confirm inactive
O=S(=O)(NCC(c1ccc2c(c1)OCO2)N1CCOCC1)c1ccc(Br)cc1 (configuration not stated)	none (no result: Mcl1-Noxa inh, Bim-Mcl-1, 14-3-3 Bad PPI, Mcl1-Bid inh)
Cn1cc(/C=N/NC(=O)c2cccc([N+](=O)[O-])c2)c2ccccc21	none
O=c1cc2oc3cc(O)c(O)cc3c(-c3ccccc3O)c-2cc1O	none (no result: Bim-Mcl-1, MCL1-BIM inh)
Cc1c2ccccc2nc2c(F)c(NCCO)c(F)c(F)c12	MCL1-BIM inh active | Bcl-xL conf active | MCL1 inh confirm active
CC(C)N(C(=O)Nc1ccc2nsnc2c1)C(C)C	MCL1-BIM inh 66 | Bcl-xL conf inactive | MCL1 inh confirm inactive
Cc1ccc(Cl)cc1Nc1nc(-c2sc(NC(=O)c3ccco3)nc2C)cs1	none
CCOC(=O)c1c(OCC)[nH]c2c1cc(O)c1ccccc12	Mcl1-Noxa inh 75.0, MCL1-BIM inh 41.5 | Bcl-xL conf 55.9 | MCL1 inh confirm 73.0

From PubChem BioAssay
